# S1P4 ag: agonists of human S1P4 receptor; activation, % at 4.98 µM; O95977; AID 1509; 220,000 compounds, 0.35% hits; S1P4-expressing cell line, agonist reporter assay; in the data active means activation above about 11%;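 further: 0% = DMSO vehicle and 100% = reference agonist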
# Target sequence (O95977 whole entry, looked up): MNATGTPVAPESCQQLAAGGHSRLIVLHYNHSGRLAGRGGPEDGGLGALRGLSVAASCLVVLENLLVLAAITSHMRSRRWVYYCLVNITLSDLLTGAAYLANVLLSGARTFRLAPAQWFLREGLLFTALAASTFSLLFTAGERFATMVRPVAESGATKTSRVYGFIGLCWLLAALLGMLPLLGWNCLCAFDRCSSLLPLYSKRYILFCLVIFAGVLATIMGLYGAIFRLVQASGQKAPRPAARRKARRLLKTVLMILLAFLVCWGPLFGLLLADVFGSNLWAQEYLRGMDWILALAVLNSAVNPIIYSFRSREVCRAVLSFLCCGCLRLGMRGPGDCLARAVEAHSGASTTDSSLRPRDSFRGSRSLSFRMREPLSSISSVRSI
# S1P4 antag: human S1P4 receptor antagonism. S1P4-expressing cells, antagonist mode, reporter read-out. inhibition, % at 4.98 µM. 220,000 compounds, 0.26% hits; in the data active means inhibition above about 29%;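 further: 0% = wells stimulated with agonist and 100% = vehicle wells without agonist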
# PGE2 EP2 inh: blocks the human prostaglandin E2 receptor EP2; C6 glioma cells expressing human EP2, cAMP TR-FRET; cells stimulated with saturating PGE2; P43116; 260,000 compounds, 0.52% hits; inhibition, % at 25 µM;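 active means percent inhibition above 40 after rounding to a whole number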;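 further: rat C6 glioma host cells with rolipram phosphodiesterase inhibitor present; the protocol text gives 20 µM as final concentration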
# EP2 modulator: modulators of human EP2 prostaglandin E2 receptor; P43116; EP2-expressing cells, cAMP HTRF FRET, PGE2 co-stimulation; 260,000 compounds, 0.83% hits; induction, % at 25 µM;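 active means compounds whose cAMP rise, as percent of the full-agonist control response, exceeds 60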;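 further: rat C6 glioma line stably carrying human EP2 under a CMV promoter; the protocol text gives 20 µM as final concentration; 100% = response of wells given 1 µM PGE2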
# S1P3 antag: S1P3 (human) receptor antagonism; Q99500; CHO S1P3 NFAT-BLA reporter, FRET fluorescence, antagonist mode; inhibition, % at 4.98 µM; 170,000 compounds, 0.27% hits; AID 485;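 active means inhibition above the plate cutoff, the mean inhibition of test wells on that plate plus 3 SD, cut at about 28% in these data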;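 further: cells challenged with S1P at its EC80 of 0.8 µM; blue over green emission ratio from cleaved BLA substrate after 4 h stimulation; 0% = S1P-stimulated wells and 100% = unstimulated DMSO-only wells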
# * = called active by the depositor; . = no result given; ! = a repeat was not active. Only some compounds are listed: those with a hit (about 1.9% of all), similar ones and a draw of the others.
SMILES,S1P4 ag,S1P4 antag,PGE2 EP2 inh,EP2 modulator,S1P3 antag
CC(C)C(=O)N1CCN(c2ccc(NC(=O)c3ccc([N+](=O)[O-])o3)cc2Cl)CC1,-3.2,46.8*,115.8*,-45.6,1.6
CCOC(=O)C1=C(C)N(C)C(=S)NC1c1cccc(Cl)c1Cl (centres undefined),0.4,8.2,9.2,63.6*,10.2
Cc1c(NC(=O)Nc2ccc(Cl)cc2)c(=O)n(-c2ccccc2)n1C,-0.1,7.0,6.2,24.9,26.9
O=C1CN2CCN(CC2)CC(=O)Nc2ccc(cc2)S(=O)(=O)c2ccc(cc2)NC(=O)CN2CCN(CC2)CC(=O)Nc2ccc(cc2)S(=O)(=O)c2ccc(cc2)N1,.,.,51.4*,13.0,.
COc1ccc(N2CCN(CC(=O)Nc3c(C)cc(C)cc3C)CC2)cc1,1.6,9.5,1.4,-2.6,-20.5
CCN(CC)C(=O)Cn1nc2c3c(C)c(C)sc3nc(C3CC3)n2c1=O,.,.,.,21.7,.
Cc1ccccc1Nc1nc2ccccc2s1,-0.2,-8.1,14.6,16.7,3.4
CC1CCN(c2nc3c(c(=O)n(C)c(=O)n3C)n2CCSc2nc3ccccc3s2)CC1,1.4,-32.6,9.2,61.0*,-8.1
Cc1cc[nH]c(=O)c1NCc1cc2c(C)nn(-c3ccccc3)c2[nH]c1=O,.,.,46.1*,-71.2,.
CC(=O)N(CCc1cccc(C)c1)Cc1cc2cc(C)c(C)cc2[nH]c1=O,.,.,4.9,-69.2,.
Cc1ccc(-c2cc(C(=O)N/N=C/c3c[nH]c4ccccc34)[nH]n2)cc1,-1.9,0.5,57.7*,-78.4,8.9
N#CCSc1nc2ccccc2c(=O)n1CCC(=O)NC1CCCCC1,-0.4,-8.6,6.5,12.8,-22.5
CN1C(=O)/C(=C2\SC(=S)N(CCCCCC(=O)O)C2=O)c2ccccc21,-0.1,-22.3,5.4,74.8*,0.7
O=C(NCc1ccco1)c1ccc(-c2ccccc2Cl)o1,2.0,-24.0,59.9*!,-59.8,-9.6
CCN(CC)C(=O)c1c(-c2ccccc2)oc2ccc(OC)cc12,0.9,6.8,9.9,64.1*,-1.8
O=[N+]([O-])c1ccc2ncccc2c1CCc1c([N+](=O)[O-])ccc2ncccc12,.,.,53.0*,4.0,.
CCOCc1nnc(NC(=O)Cc2c(C)[nH]c3c(C)c(C)ccc23)s1,.,.,4.7,-11.9,.
CC1Cc2ccccc2N1C(=O)CSc1nnc(Cc2ccccc2)n1C (centres undefined),.,.,10.4,-56.5,.
C=CCSC1=N/C(=C\c2cccnc2)C(=O)N1c1ccc(OC)cc1,0.8,-9.6,5.7,40.7,-18.9
CC1(C)CC(Nc2ccc(Nc3ccccc3)cc2)CC(C)(C)N1,0.8,16.5,59.6*!,-56.7,-27.9
Nc1ccccc1SCC(=O)N1c2ccccc2Sc2ccc(C(F)(F)F)cc21,.,.,5.3,88.4*,.
C[C@H](CCC(=O)O)[C@H]1CC[C@H]2[C@@H]3[C@@H](O)C[C@H]4C[C@@H](O)CC[C@]4(C)[C@H]3C[C@@H](O)[C@]12C,.,.,45.2*,31.9,.
Cc1ccnc(N=Cc2c(O)ccc3oc4c(c23)CCCC4)c1,0.5,-27.4,13.2,62.4*,-1.2
CC(=O)n1cc(Nc2ccc([N+](=O)[O-])cc2)c2ccccc21,0.9,0.5,-1.2,-53.7,-8.4
O=C1C=CC(=O)N1CCNc1ncc(C(F)(F)F)cc1Cl,-0.8,28.6,100.8*,-49.8,-30.1
SMILES,S1P4 ag,S1P4 antag,PGE2 EP2 inh,EP2 modulator,S1P3 antag
CCCCCc1ccc(-c2ccc(/C=C/C(=O)O)cc2)nc1,1.5,-21.6,4.6,62.4*,-1.9
O=C(Nc1ccccc1)c1sccc1Oc1ccc([N+](=O)[O-])cc1F,1.1,-11.9,11.2,63.2*,-9.4
Cc1ccc2c(c1)NC(C(C)(C)C)CO2 (centres undefined),0.3,-16.0,4.0,-18.6,.
CC1CCN(C(=O)CSc2nc(COc3ccccc3)nc3ccccc23)CC1,.,.,8.9,80.5*,.
COCCOC(=O)c1[nH]c2c(c1C)C(=O)C(C(=O)OC)C(C)C2 (centres undefined),0.3,4.6,6.2,28.3,-22.6
CCOc1ccc(Nc2nc(NCC3CCCO3)c3ccccc3n2)cc1 (centres undefined),0.3,-4.6,52.1*,-71.6,-0.6
COc1ccc(OC)c(N=c2ssnc2Cl)c1,-0.5,-12.5,77.3*,-69.6,.
Cc1nn(-c2ccccc2)c2[nH]c(=O)c(CNc3ccc(F)c(Cl)c3)cc12,.,.,19.8,-22.2,.
C=Cn1ncc(CN2CCC(O)(c3ccc4c(c3)OCO4)CC2)c1C,.,.,7.5,-9.2,.
Cc1cc(C)cc(NC(=O)CCN2CCC(C(N)=O)CC2)c1,.,.,19.6,-4.8,.
CN(C1=C(NC(=O)c2ccccc2)C(=O)c2ccccc2C1=O)C1CCS(=O)(=O)C1 (centres undefined),-1.7,-10.1,44.1*,-59.0,-0.2
O=C1CNCCCN2CCN(CCCNCC(=O)Nc3ccc(cc3)S(=O)(=O)c3ccc(cc3)NC(=O)CNCCCN3CCN(CCCNCC(=O)Nc4ccc(cc4)S(=O)(=O)c4ccc(cc4)N1)CC3)CC2,.,.,42.1*,7.3,.
Cc1ccc(NC(=O)CSc2ncccc2C(=O)O)cc1C,.,.,6.3,15.2,.
COc1ccc(-n2c(CNc3ccc(Cl)cc3)nnc2SCC#N)cc1,.,.,12.0,-21.7,.
CC(=O)Nc1cc(C(F)(F)F)ccc1Oc1cccc(Br)c1,-1.0,-5.7,14.8,-12.3,.
Cc1sc(NC(=O)c2ccc(F)cc2)c(CN2CCCCCC2)c1C,-0.8,-2.3,8.9,59.2,14.2
O=C1C=C(N2CCN(c3ccccn3)CC2)C(=O)c2c(O)ccc(O)c21,.,.,66.1*,-8.7,.
Cc1ccc(S(=O)(=O)N=Nc2c(O)[nH]c3cc(O)c(C(=O)O)cc23)cc1,.,.,40.9*,16.3,.
Cc1ccccc1C(=O)N1CCN(c2ccc(NC(=O)c3cccnc3)cc2)CC1,-0.9,1.1,13.9,-27.7,-13.2
CCOC(=O)c1cc[n+](CC(=O)c2cccs2)cc1,.,.,3.9,-15.0,.
C#CCNC(=O)C1CCN(c2nc3ccccc3n2CC)CC1,.,.,.,-19.4,.
CCc1ccc(S(=O)(=O)/N=C2/C=C(Sc3ncn[nH]3)C(=O)c3ccccc32)cc1,3.6,-33.4,61.0*,-95.9,-6.9
CCOc1ccc(C(=O)N(CCO)Cc2cc3cc(C)ccc3[nH]c2=O)cc1,.,.,0.0,-19.8,.
Cn1ncc(SCc2ccccc2)c(Cl)c1=O,1.9,4.7,6.2,-31.4,-6.5
O=[N+]([O-])c1ccc(NC(=S)NCCc2ccccc2)cc1,-1.6,-17.3,19.5,-75.7,5.9
SMILES,S1P4 ag,S1P4 antag,PGE2 EP2 inh,EP2 modulator,S1P3 antag
CCCC(c1nnnn1CC1CCCO1)N(Cc1ccccc1)Cc1cc2cc(C)ccc2[nH]c1=O (centres undefined),.,.,11.3,46.3,.
CCc1ccccc1NC(=S)N(Cc1ccco1)Cc1cc2cc(C)ccc2[nH]c1=O,.,.,8.9,87.3*,.
C=CCn1c2cc(C)sc2c2cnn(CC(=O)NC3CC3)c(=O)c21,.,.,.,-0.5,.
CCOC(=O)c1ccccc1NC(=O)N1CCn2c(C)ccc2C1CC (centres undefined),0.4,-5.5,0.5,64.1*,0.1
C/C(=N\NC(=S)NCc1ccccc1)c1ccc2ccccc2c1,-1.0,-6.5,7.5,-24.1,-11.2
Cc1c(Cl)c(S(N)(=O)=O)cc(S(N)(=O)=O)c1NC(=O)c1ccc(Cl)cc1,.,.,44.6*,35.7,.
Clc1ccc(-c2n[nH]c3c2CNCC3)cc1,.,.,11.3,-39.4,.
c1ccc(N2N=C(c3cccs3)CC2c2ccco2)cc1 (centres undefined),9.1,-1.1,24.2,22.1,.
